Test results published in PubChem BioAssay (NCI).
Compounds without any hit were thinned out: in the full panel of roughly 83,000, 20% have a hit.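 Step 1: grow cells in 96-well plates. Step 2: add test compound at a single concentration. Step 3: incubate 48 h. Step 4: record percent growth.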 Values without a mark were called inactive. Activity calls are given as the source filed them.

These molecules were tested on HCT-116 colon (assay: NCI-60 one-dose screen, 48 h (100 = growth as untreated, 0 = no growth, -100 = all killed)). Settings: 10 µM unless noted.
Method: Growth inhibition of the HCT-116 human tumor cell line is measured as a screen for anti-cancer activity. Cells are grown in 96 well plates and exposed to the test compound for 48 hours. Compounds are tested at a single concentration, which is 10^-5 M for most compounds. The reported endpoint is percent growth (GI% or GIPRCNT), where numbers from 0 - 100% represent growth inhibition, and numbers from -100% - 0 represent cell death. For example, a value of 40 represents 60% growth inhibition. A value of 0 means no net growth occurred over the course of the experiment. A value of -40 indicates 40% of cells at the beginning of the experiment died by the end of the experiment. A value of -100 means all cells are dead at the end of the experiment.
NCI-60 Human Tumor Cell Lines Screen was performed using the standard one-dose NCI protocol, which is described in more detail at https://dtp.cancer.gov/discovery_development/nci-60/default.htm.
Compounds with GIPRCNT values below 10 were considered active. Activity score was based on GIPRCNT using the following formula: […]
Score is 0 for GIPRCNT values of 100 or above, 50 for GIPRCNT values of 0, and 100 for GIPRCNT values of -100.
Work on CCOC(=O)C(=O)C(C(=O)OCC)c1ccccc1 (stereo not given) yielded a growth of 96.2%. In the case of COc1c(C(=O)Nc2ccc(C)c(Br)c2)ccc2ccccc12, the growth is reported as 96.5%. Work on CCC(C)(C)C(=O)O[C@H]1C[C@@H](C)C=C2C=C[C@H](C)[C@H](CC[C@@H]3CC(SCCN)CC(=O)O3)[C@H]21 (stereo not given in full) yielded a growth of 37.5%. Work on Cn1cc(-c2csc(-c3cn(C(=O)OC(C)(C)C)c4ccc(Br)cc34)n2)c2ccnc(Cl)c21 yielded a growth of 64.7%. With CN1CCN(c2cc(Nc3cc(C4CC4)[nH]n3)nc(Nc3ccc(CC(=O)NCc4cccc(F)c4)cc3)n2)CC1 the growth was 8.53% (active). Work on O=C(NCc1ccc(Cl)cc1Cl)C1CCC(=O)N1c1cccs1 (stereo not given) yielded a growth of 79%. For COC(=O)c1nc(-c2ccc(C)cc2)oc1S(=O)(=O)c1cccc(OC)c1, the growth was 61.6%. Work on COc1cc2c(c(OC)c1OC)CCC(c1cccc(C(=O)Nc3ccc(C#N)cc3)c1)O2 (stereo not given) yielded a growth of 48.8%. Work on O=C(NCCNc1nccc(Nc2ccc(S(=O)(=O)Nc3ccccn3)cc2)n1)c1cccc([N+](=O)[O-])c1 yielded a growth of 90.4%. In the case of NC(=O)c1c(NC(=O)c2ccc3ccccc3c2)sc2c1CCC(=O)C2, the growth is reported as 7.15% (active). CC(=O)O[C@H]1CC2CCC3C(CC[C@@]4(C)C3C[C@H]([N+]3(C)CCCCC3)[C@@H]4OC(C)=O)[C@@]2(C)C[C@@H]1N1CCCCC1 (stereo not given in full) showed a growth of 101%. Molecule CCOc1ccc(NC(=O)CSc2oc(-c3ccccc3)nc2S(=O)(=O)c2ccc(C)cc2)cc1 has a growth of 23.8%. Cc1ccc(CNc2ccc3nc(CCC4CCCCC4)[nH]c3c2)cc1 showed a growth of 16.3%. In the case of CC(O)(c1ccccc1)C(c1ccccc1)C1CCCCN1 (stereo not given), the growth is reported as 97.3%. For COc1cc2cc(NCc3cccc(Cl)c3)nc(C)c2cc1OC, the growth was 8.02% (active). NS(=O)(=O)c1ccccc1NC(=O)Nc1nc2ccccc2s1 gave a growth of 98.8%. O=C(CN1CCOCC1)Nc1nc(-c2cc3ccccc3oc2=O)cs1 showed a growth of 99%. With O=C(CN1CCCCC1)Nc1nc(-c2cc3ccccc3oc2=O)cs1 the growth was 101%. For O=C(Nc1nc2ccccc2s1)c1ccc(F)cc1, the growth was 92.8%. With CCN(CC)CCn1c2ccc(O)cc2c2sc3cc(O)ccc3c(=O)c21 the growth was 12.1%. For COC(=O)[C@]1(C)CCC[C@]2(C)[C@H]3C[C@H]4C(C(C)C)=C[C@]3(CC[C@H]21)[C@@H]1C(=O)CC[C@H](OCCC#N)[C@@H]14, the growth was 77.6%. With COc1cc(-c2csc(NC(=O)c3ccc(N4CCOCC4)c(C(F)(F)F)c3)n2)cc(OC)c1OC the growth was 16%. With N#Cc1nc(-c2ccc(F)cc2)oc1S(=O)(=O)N1CCCCC1 the growth was -19.4% (active). For Cc1ccc(NC(=O)c2sc3nc(C)c(Br)c(C)c3c2N)cc1, the growth was 72.6%. Work on CCCC/C(CC)=N\NS(=O)(=O)c1ccc([N+](=O)[O-])cc1 yielded a growth of 99.6%. Molecule O=C1Nc2ccc(C(=O)O)cc2/C1=N/c1nnc(Sc2ccccc2)s1 has a growth of 104%. In the case of CCOC(=O)c1cc(C)n(-c2ccc(C(=O)O)cc2)c1C, the growth is reported as 67.5%. In the case of CCCCCCCCCCCCCCCCCCOc1ccccc1CC(=O)OCC[N+](C)(C)C, the growth is reported as 30.6%. With Oc1c(Br)cc(Br)c2ccc(Cn3cc(-c4ccc(C(F)(F)F)cc4)nn3)nc12 the growth was -0.0235% (active). For c1ccc2cc(C[n+]3ccn(CCCCCCCCCCn4cc[n+](Cc5ccc6ccccc6c5)c4)c3)ccc2c1, the growth was 13.3%. With CCN(CC)S(=O)(=O)c1ccc(S(=O)(=O)N2CCC[C@@H](C(=O)N3CCN(c4nc(C(C)C)no4)CC3)C2)cc1 the growth was 51.8%. With O=C(/C=C/c1cccc(Cl)c1)c1cccc(OCCCOc2cccc(C(=O)/C=C/c3cccc(Cl)c3)c2)c1 the growth was 37%. With C[C@@H](CO)[C@@H]1CCC=C2CC[C@]3(C)[C@H](CC[C@@H]4[C@@]5(C)CCCNC(C)(C)[C@@H]5CC[C@]43C)[C@H]21 the growth was -20.3% (active). Work on Nc1ncnc2c1N=C(c1ccc(Br)cc1)CC(c1cccc(Nc3ccnc4cc(C(F)(F)F)ccc34)c1)N2 (stereo not given) yielded a growth of 32.8%. O=CN1N=C(c2cccc(Nc3ccnc4cc(Cl)ccc34)c2)CC1c1ccccc1 (stereo not given) was tested, and the growth was 7.26% (active). With Cc1nc2sc(C(=O)Nc3ccc(Br)cc3)c(N)c2cc1C(O)c1ccccc1 (stereo not given) the growth was 29.9%. In the case of Cc1ccc2c(c1)=C/C(=C\c1cc(-c3ccccc3)oc1O)C(=O)N=2, the growth is reported as 93.1%. Cc1ccc(Nc2cc(N)nc(N)n2)cc1Cl gave a growth of 81%. O=C1NC(=C(Cl)Cl)/C(=N\S(=O)(=O)NCc2ccccc2)N1 was tested, and the growth was 94.2%. In the case of CCC(C)N(CCNc1cc(OC)cc2cccnc12)CC(C)C (stereo not given), the growth is reported as 66.9%.
